Test results as given in PubChem BioAssay (NCATS).
Records with an inconclusive call do not appear. Calls of active or inactive are those of the source. The call rests on the fitted dose curve; in most records, active means well fitted inhibition curve with a large enough effect; inconclusive means small, poorly fitted or top-dose-only effect; inactive means no such curve, though single readings can be large or run the other way.

molecular target: Cytochrome P450 3A7 (Homo sapiens) (UniProt P24462); assay: Cytochrome P450 family 3 subfamily A member 7 (CYP3A7) small molecule antagonists: luciferase biochemical qHTS assay (AID 1963596); conditions: P450-Glo CYP3A7 enzyme luminescence, 1 h; series mostly up to 57.4 µM; activity change, negative = inhibition: at the top concentration; further: nearly all actives have a fitted effect of over 40% in size
Summary of the method: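 Luminescence read-out (relative luminescence units) after 20 min with detection reagent, which stops the reaction. Enzyme, proluciferin substrate and compound preincubated 10 min, RT; NADPH regeneration system then started 1 h reaction. Ketoconazole as positive control.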
On the % scale 0 is the no-effect control and ±100 the full control effect; potency means the concentration at half of the fitted maximal effect.

Chain of Cytochrome P450 3A7 (Homo sapiens) (P24462 whole entry, looked up): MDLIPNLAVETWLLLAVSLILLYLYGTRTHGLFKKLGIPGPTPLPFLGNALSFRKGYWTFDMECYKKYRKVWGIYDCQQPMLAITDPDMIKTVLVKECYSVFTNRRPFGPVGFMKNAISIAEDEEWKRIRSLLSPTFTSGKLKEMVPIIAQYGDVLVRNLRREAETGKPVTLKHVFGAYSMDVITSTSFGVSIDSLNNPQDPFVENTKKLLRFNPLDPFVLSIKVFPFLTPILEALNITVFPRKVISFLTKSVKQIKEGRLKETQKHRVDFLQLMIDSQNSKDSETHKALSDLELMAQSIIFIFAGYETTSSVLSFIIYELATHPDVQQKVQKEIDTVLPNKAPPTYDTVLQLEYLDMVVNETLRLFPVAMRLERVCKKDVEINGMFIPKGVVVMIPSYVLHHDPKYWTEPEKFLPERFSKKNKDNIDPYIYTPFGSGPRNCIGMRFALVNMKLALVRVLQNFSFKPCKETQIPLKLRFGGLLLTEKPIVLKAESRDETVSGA

SMILES | activity change, negative = inhibition | Potency
Cc1cc(Nc2ccc(NC(=O)c3ccc(Nc4ccnc5ccccc45)cc3)cc2)nc(N)n1 | 10.5% (inactive) | –
Cc1cc(OCc2nc(-c3ccccc3Cl)cs2)ccc1OCC(=O)O | 0% (inactive) | –
On1ncc(C2CCNCC2)c1-c1cccc(-c2ccccc2)c1 | -25.3% (inactive) | –
CC(C)c1cccc2c(-c3ccccc3)cc(-c3ccc(-c4ccc(C(=O)O)cc4)[nH]3)nc12 | 2.83% (inactive) | –
CC1CCCCC1N(Cc1ccccc1)[S+](=O)([O-])c1ccc([S+](=O)([O-])N(C)C)cc1 (stereo not given) | 0.838% (inactive) | –
Cn1nnc(-c2ccc(-c3ccc(N4C[C@H](CO)OC4=O)cc3F)cn2)n1 | -4.78% (inactive) | –
COc1ccc(-c2nc(-c3ccc(-c4cccc(Cl)c4)o3)[nH]c2-c2ccc(OC)cc2)cc1 | -10.6% (inactive) | –
Nc1nc(-n2cc(C(=O)O)c(=O)c3cc(F)c(N4CC(O)C4)c(Cl)c32)c(F)cc1F | -7.53% (inactive) | –
CC1(O)CCC(C(C)(C)O)CC1 (stereo not given) | -7.2% (inactive) | –
COc1ccc(C(=O)NC(c2ccccc2Cl)c2cc(Cl)c3cccnc3c2O)cc1 (stereo not given) | 1.52% (inactive) | –
Cc1ncc(C[n+]2csc(CCO)c2C)c(N)n1 | -4.34% (inactive) | –
CC(C)=CCC/C(C)=C/CC/C(C)=C/CC/C=C(\C)CC/C=C(\C)CCC=C(C)C | -14.6% (inactive) | –
CCN(CCCO)CCCOc1ccc2c(Nc3cc(CC(=O)Nc4cccc(F)c4)[nH]n3)ncnc2c1 | – | 14100 nM (active)
CC1(C)CC1C(=O)NC(=CCCCCSCC(N)C(=O)O)C(=O)O (stereo not given) | -6.35% (inactive) | –
CC12CCC(C[N+](C)(CCC[N+](C)(C)C)C1)C2(C)C (stereo not given) | -18.7% (inactive) | –
N#Cc1c[nH]c2c(C(=O)N3CCN(CCc4ccc(F)cc4)CC3)cccc12 | -26.8% (inactive) | –
Cc1ccc(S(=O)(=O)Nc2nc3n(n2)C(c2ccc(Cl)cc2)C=C(c2ccccc2)N3)cc1 (stereo not given) | -29.3% (inactive) | –
CC(C)Nc1nc(Nc2ccccc2)nc(-c2ccccc2)n1 | -13% (inactive) | –
O=C(O)Cc1cn(-c2ccccc2)nc1-c1ccc(Cl)cc1 | -3.33% (inactive) | –
c1ccc(-n2cnnn2)cc1 | 15.9% (inactive) | –

SMILES | activity change, negative = inhibition | Potency
Cc1c(C)c2c(c(C)c1OC(=O)CCC(=O)O)CC[C@@](C)(CCC[C@H](C)CCC[C@H](C)CCCC(C)C)O2 | -4.02% (inactive) | –
C[C@@H]1C[C@H](C)CN(CCC(=O)Nc2ccc(Br)cc2)C1 | -28.1% (inactive) | –
CCn1c(N)c(C(=O)NC)c(=O)c2ccc(C#C[C@@](C)(O)COC)nc21 | 3.98% (inactive) | –
Cc1ccc(Nc2nnc(-c3ccc([N+](=O)[O-])cc3)o2)cc1Cl | -12.6% (inactive) | –
COc1ccc(-c2n[nH]c3c2cnc2cc(OC)c(OC)cc23)cc1 | -22.5% (inactive) | –
O=C1CC[C@H](C(=O)O)N1 | -1.48% (inactive) | –
Cc1cc(C)cc(NC(=O)Cn2c(=O)n(-c3ccc(C)c(C)c3)c(=O)c3oc4ccccc4c32)c1 | -23.7% (inactive) | –
CCOc1ccc(CNC(=O)Cn2c(=O)c3cccn3c3ccc(F)cc32)cc1 | – | 425 nM (active)
CCOc1cc(C(=O)Nc2ccc(-c3nc4ncccc4o3)cc2C)cc(OCC)c1OCC | -15.7% (inactive) | –
COc1ccccc1C(=O)Nc1cccc(NC(=O)c2cccc(C)c2)c1 | 3.77% (inactive) | –
COC(=O)c1c(-c2ccc(Cl)cc2)noc1N1CCN(c2ccccc2OC)CC1 | -26.8% (inactive) | –
C=CCCCCCCCCC(=O)OC | -0.826% (inactive) | –
NC(=O)C[C@H](N)C(=O)O | -1.81% (inactive) | –
CCCN(CCN1CCN(c2ccccc2OC)CC1)C1CCc2ncsc2C1 (stereo not given) | 22.7% (inactive) | –
COc1ccc(C=CC(=O)O)cc1 | 2.44% (inactive) | –
COc1ccc(OC)c(-c2ccc(NC(=O)c3ccncc3F)cc2)c1 | -23.3% (inactive) | –
Cc1ccc(-n2nc3c(N4CCCC(C(=O)NCc5ccccc5C)C4)nnc(C)c3c2C)cc1 (stereo not given) | – | 756 nM (active)
CC(C)[C@H](N)C(=O)O | -0.829% (inactive) | –
COc1ccc2cc(Br)ccc2c1 | 0% (inactive) | –
COc1ccc(NC(=O)CSc2nc(-c3cccs3)cc(C(F)(F)F)n2)cc1OC | 9.64% (inactive) | –
